Assay outcomes: PubChem BioAssay, National Center for Advancing Translational Sciences (NCATS)
CHX counter: counter-screen hit for Shiga toxin inhibitors, cycloheximide | cell reporter, cycloheximide protein synthesis inhibition counterscreen | max response, % | actives 12% (n = 300,000); in the data active = max response mostly above about 13%, no sharp cut-off; inactive = mostly below about 14%; note: read at 38.3 µM for the half of the compounds with a filed dose
Shiga inhibitor: blocks Shiga toxin action in Vero cells; inhibition, % at 38.7 µM; AID 2315; Vero cells, Shiga toxin protein synthesis inhibition reporter; actives 9.2% (n = 290,000); in the data active = inhibition mostly above about 28%, no sharp cut-off; inactive = mostly below about 43%
LASV entry inh: blocks Lassa virus binding to or entry into cells; Potency, µM (highest dose often 37.9 µM), actives largely listed as inhibitors; Lassa virus pseudotype entry inhibition, cell reporter; actives 1.2% (n = 300,000); AID 540256; calls by dose curve; tested in HEK293 cells; note: nearly all actives have a fitted effect of over 50% in size
MARV entry inh: inhibitors of Marburg virus binding or cell entry; actives 1.8% (n = 300,000); Potency, µM (top dose mostly 37.8 µM), hits mostly inhibitors; Marburg virus pseudotyped entry inhibition, cell reporter; calls by dose curve; tested in HEK293 cells
Of the large screens only hits and unclear results are named; the others gave an inactive call. Compounds with a hit are over-represented: about 12% of the library has one in this group of screens.

C=CCN1C(=O)CC[C@@]23C1=NC(C(=O)OC)=C(C(=O)OC)[C@@H]2N(CC#CC)c1ccccc13	none (no result: CHX counter, Shiga inhibitor, LASV entry inh)
Cc1ccc(C(=O)Cn2c(NCCO)nc3ccccc32)cc1	MARV entry inh inconclusive
COCCn1c(SCC(=O)N2CCCC2)nnc1-c1ccoc1C	Shiga inhibitor 82
CC(C(=O)NCc1ccco1)n1cc([N+](=O)[O-])cn1 (centres undefined)	none
COc1ccc(CCNC(=O)c2ccc3c(c2)OCCO3)cc1	CHX counter 35, Shiga inhibitor 84, LASV entry inh inconclusive, MARV entry inh inconclusive
O=C(N/N=C/C=C/c1ccco1)c1cnccn1	none
CCCN(CC(=O)Nc1ccccc1C)C(=O)c1ccc(COc2ccccc2)cc1	CHX counter 30.1, Shiga inhibitor 85.1
CC(C)(C)NC(=O)COC(=O)/C=C/c1ccccc1[N+](=O)[O-]	CHX counter 24, Shiga inhibitor 38
COc1ccc(S(=O)(=O)N/N=C(/C)c2ccco2)cc1	CHX counter 56, Shiga inhibitor 130, MARV entry inh inconclusive
COc1cccc(C2=NN(S(C)(=O)=O)C(c3cccs3)C2)c1 (centres undefined)	CHX counter 35, Shiga inhibitor 40, LASV entry inh inconclusive
COc1ccc(-c2cc3cc(OC)c(OC)cc3c(C)n2)cc1C	none (no result: LASV entry inh, MARV entry inh)
CCc1ccc(NS(=O)(=O)c2ccc(NC(=O)N3CCCC3)cc2)cc1	none (no result: CHX counter, Shiga inhibitor, MARV entry inh)
CSc1ccccc1NC(=O)c1cc(-c2cccnc2)nc2ccc(Br)cc12	LASV entry inh inconclusive, MARV entry inh inconclusive
CC(=O)N1c2ccc(S(=O)(=O)NCC3CCC(C(=O)NCc4ccccc4)CC3)cc2CC1C (centres undefined)	none (no result: LASV entry inh, MARV entry inh)
Cc1cc(Nc2ccccc2)nn1C(=O)c1ccc(Cl)cc1	CHX counter 49, Shiga inhibitor 156
C#CCn1cnc2c(oc3ccccc32)c1=O	CHX counter 34 (no result: LASV entry inh, MARV entry inh)
O=[N+]([O-])c1ccc2nc(-[n+]3c(-c4ccccc4)cc(-c4ccccc4)cc3-c3ccccc3)[nH]c2c1	LASV entry inh 23.1µM, MARV entry inh inconclusive
Cc1ccc(C(=O)N(Nc2nc3ccccc3s2)C(=O)c2ccc(C)cc2)cc1	CHX counter 10.5, LASV entry inh inconclusive, MARV entry inh inconclusive
COc1ccc(NC(=O)Cn2c3ccccc3c3nc4n(c(=O)c32)CCS4)cc1	none
COc1cccc(CNCCC2=C3C=CC=CC3N=C2)c1 (centres undefined)	MARV entry inh 11.2µM (no result: CHX counter, Shiga inhibitor, LASV entry inh)
CC(=O)Nc1ccc(C2=NN(C)C(=NCc3ccccc3)SC2)cc1	LASV entry inh inconclusive, MARV entry inh inconclusive
CC1CCN(C(=O)c2cc3c(=O)n4ccccc4nc3s2)CC1	Shiga inhibitor 83
CCc1ccc(OCC(=O)N/N=C(\C)c2ccc3c(c2)OCCO3)cc1	CHX counter 13, LASV entry inh inconclusive, MARV entry inh inconclusive
COc1ccccc1CC(=O)O/N=C(\N)c1ccccn1	CHX counter 41.8, Shiga inhibitor 91.6 (no result: LASV entry inh, MARV entry inh)
COc1cccc(N2CC(NC(=O)COc3ccccc3F)CC2=O)c1 (centres undefined)	none (no result: CHX counter, Shiga inhibitor, MARV entry inh)
O=C(N/N=C\c1ccoc1)c1ccco1	CHX counter 35, Shiga inhibitor 61, MARV entry inh inconclusive
CCCC[C@H](NC(C)=O)C(=O)N[C@H]1CC(=O)NCCCC[C@@H](C(N)=O)NC(=O)[C@H](Cc2c[nH]c3ccccc23)NC(=O)[C@H](CCCN=C(N)N)NC(=O)[C@@H](Cc2ccccc2)NC(=O)[C@H](Cc2cnc[nH]2)NC1=O	none (no result: Shiga inhibitor, LASV entry inh, MARV entry inh)
CCc1nnc(NC(=O)C2COc3ccccc3O2)s1 (centres undefined)	CHX counter 35.6, LASV entry inh inconclusive
CC(=O)c1ccc(N2CCN(C(=O)C3CCCN(S(=O)(=O)c4ccc(Br)s4)C3)CC2)cc1 (centres undefined)	none (no result: CHX counter, Shiga inhibitor)
COc1ccc(OC)c(C(=O)CCCC(=O)c2cc(OC)ccc2OC)c1	none (no result: LASV entry inh, MARV entry inh)
COc1ccc(CN(C)CC(=O)Nc2ccc(Cl)cc2C(F)(F)F)c(OC)c1	none
COc1ccc(NS(=O)(=O)c2cccc(C(=O)N/N=C/c3ccc4c(c3)OCCO4)c2)cc1	MARV entry inh inconclusive
Cc1ccc2cccc(NC(=O)c3cccc4c(Br)cccc34)c2n1	MARV entry inh inconclusive (no result: CHX counter, Shiga inhibitor)
COc1ccccc1NC(CC(=O)c1ccccc1)C(=O)OCC(=O)c1ccc(F)cc1 (centres undefined)	CHX counter 49, Shiga inhibitor 60, MARV entry inh inconclusive
COc1ccc(NC(=O)c2sc3nc4c(cc3c2N)CCCCCC4)c(OC)c1	none (no result: CHX counter, Shiga inhibitor)
COc1ccccc1NC(=O)CC(=O)Nc1ccccc1OC	none
CCOC(=O)c1c(NC(=O)CSc2nnnn2C)sc(C)c1-c1ccc(C)cc1	CHX counter 16, LASV entry inh inconclusive, MARV entry inh 23µM
CCOC(=O)CNC(=O)c1ccc(SCC)cc1	CHX counter 37, Shiga inhibitor 83, MARV entry inh inconclusive
CCOc1ccc(-c2nnc(NC(=O)C3CCCC3)o2)cc1	CHX counter 35, Shiga inhibitor 42
Cc1cc2nc(-c3ccc(SCC(=O)N4CCN(C(=O)c5ccco5)CC4)nc3)[nH]c2cc1C	CHX counter 20, Shiga inhibitor 26, MARV entry inh inconclusive
CCOc1ccc(NCC(=O)c2ccc(C)cc2)cc1	CHX counter 15.6, Shiga inhibitor 63.4
O=C(Cc1ccccc1)NCCSCc1ccccc1	CHX counter 18.9
COc1ccc(OCc2cc(C(=O)N3CCOCC3)no2)c(Cl)c1	CHX counter 43, Shiga inhibitor 91, MARV entry inh inconclusive
CCOC(=O)C1(Cc2ccccc2C)CCCN(C(=O)COC)C1 (centres undefined)	CHX counter 23, Shiga inhibitor 41 (no result: LASV entry inh, MARV entry inh)
O=C(Oc1cccc2cccnc12)c1ccco1	none
CCc1ccc(NC(=O)C2CCC(CNS(=O)(=O)c3ccc4c(c3)C(C)(C)C(=O)N4C)CC2)cc1 (centres undefined)	none (no result: CHX counter, Shiga inhibitor, MARV entry inh)
N#Cc1ccc(OCC(O)CN2CCC(C(O)(c3ccccc3)c3ccccc3)CC2)cc1 (centres undefined)	LASV entry inh inconclusive, MARV entry inh 13µM
Cc1ccc2nc(SCC(=O)N3CCOCC3)[nH]c2c1	CHX counter 38.3, Shiga inhibitor 55.9, MARV entry inh inconclusive
CCOC(=O)Cc1csc(NC(=O)/C=C\c2ccccc2)n1	CHX counter 32, Shiga inhibitor 53
COC(=O)C1SCC2C(=O)N(Cc3ccc(Cl)c(Cl)c3)CC(=O)N21 (centres undefined)	none (no result: LASV entry inh, MARV entry inh)
Cc1cc2nc(-c3ccc(SCC(=O)N4CCOCC4)nc3)[nH]c2cc1C	CHX counter 33, Shiga inhibitor 70, LASV entry inh inconclusive, MARV entry inh inconclusive
COc1ccc(Cl)cc1NC(=O)Nc1ccc(C(=O)N2CCCC2)cc1	CHX counter 17, Shiga inhibitor 55, MARV entry inh inconclusive
O=C(N/N=C/C(Cl)=C/c1ccccc1)c1ccccn1	CHX counter 32.5, Shiga inhibitor 75.8, LASV entry inh inconclusive, MARV entry inh inconclusive
Cc1ccc(CSCc2nc3ccccc3[nH]2)cc1	CHX counter 39.3, Shiga inhibitor 66.2, LASV entry inh inconclusive, MARV entry inh inconclusive
Cc1oc(CC(C)C)cc1C(=O)Nc1cccc2ccccc12	none
COc1ccc(C2C(C#N)=C(/N=C/N3CCN(C)CC3)OC3=C2C(=O)CC(C)(C)C3)cc1OC (centres undefined)	none
Cc1c(C(=O)N(C)C2CCCCC2)sc2ncnc(N3CCN(c4ccccc4)CC3)c12	none (no result: LASV entry inh, MARV entry inh)
O=C(Nc1ncc(Cc2ccccc2)s1)C1COc2ccccc2O1 (centres undefined)	CHX counter 43.5, Shiga inhibitor 125.9, LASV entry inh inconclusive, MARV entry inh inconclusive
CC(=O)c1coc2ccc(OCCN3CCCCC3)cc12	none
Cc1ccc(-n2nnc3ccccc3c2=O)cc1C	CHX counter 50, Shiga inhibitor 100
CCC(=O)c1ccc(OCC(=O)OCC(=O)NCC2CCCO2)cc1 (centres undefined)	CHX counter 19.1
CC(C)c1ccc(O)c(C(=O)c2cnn(-c3ccccc3)c2)c1	MARV entry inh inconclusive (no result: CHX counter, Shiga inhibitor)
Cc1nnc(SCC(=O)Nc2ccccc2F)n1Cc1ccco1	none (no result: LASV entry inh, MARV entry inh)
COc1cccc(C(=O)Nc2cccc(NC(C)=O)c2)c1	none
O=C(/C=C/c1cccs1)Nc1ccc(N2CCOCC2)c(S(=O)(=O)Nc2ccccc2Cl)c1	CHX counter 21, Shiga inhibitor 61, LASV entry inh inconclusive, MARV entry inh inconclusive
Cc1ccc2[nH]c(=O)c(CN(Cc3ccccc3Cl)C(=O)N3CCOCC3)cc2c1	none
